Epigenetic reg – Quantitative High-Throughput Screen for Regulators of Epigenetic Control; murine LDR cells, GFP reporter derepression, 30 h; Potency, µM (series often up to 53.9 µM), most hits filed as activators; 0.2% of 280,000 active; AID 1865, 2009; active = well fitted activation curve with a large enough effect; also: nearly all actives have a fitted effect of over 60% in size
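Murine LDR cells carrying a silenced, genomically integrated CMV-driven GFP reporter were exposed to compound for 30 hours at 37 C. After PBS washes, GFP-positive cells (20–120 um objects) were counted by laser-scanning microplate cytometry.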
D1 antagonist – Antagonist of Human D 1 Dopamine Receptor: qHTS; activity change, negative = inhibition, % at 10 µM; HEK293 TREx D1 cells, calcium flux, dopamine EC80; active compounds read low; AID 504652, 2011; D(1A) dopamine receptor (Homo sapiens), P21728; 3.2% of 360,000 active; in the data active = activity change below about -30%
Target sequence (P21728 whole entry, looked up): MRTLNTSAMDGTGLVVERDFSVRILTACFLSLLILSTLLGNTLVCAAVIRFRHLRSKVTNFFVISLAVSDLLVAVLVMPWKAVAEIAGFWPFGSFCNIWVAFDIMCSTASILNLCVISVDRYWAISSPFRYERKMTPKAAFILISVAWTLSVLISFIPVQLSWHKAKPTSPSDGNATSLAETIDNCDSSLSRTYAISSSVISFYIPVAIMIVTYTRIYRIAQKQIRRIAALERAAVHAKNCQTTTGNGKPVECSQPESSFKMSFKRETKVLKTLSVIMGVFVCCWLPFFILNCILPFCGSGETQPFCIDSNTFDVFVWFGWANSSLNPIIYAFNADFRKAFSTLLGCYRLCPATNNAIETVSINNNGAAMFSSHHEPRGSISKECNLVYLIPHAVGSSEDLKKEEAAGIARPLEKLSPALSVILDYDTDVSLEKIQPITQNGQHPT
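Inducible Hek293 Trex D1 cells (tetracycline, overnight, 30 C). Calcium dye 30–90 min RT. Antagonist mode: EC80 dopamine added after 180 s compound read.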
D1 agonist – Allosteric Agonists of the Human D1 Dopamine Receptor: qHTS; 1% of 360,000 active; activation, % at 2 µM; AID 504660, 2011; HEK293 T-REx D1 cells, calcium flux, agonist mode; D(1A) dopamine receptor (Homo sapiens), P21728
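Agonism was scored from calcium flux recorded over 180 s (1 read/s) after pintool compound addition, following a 10-cycle baseline. Cells were inducible force-coupled HEK293 TREx D1, plated overnight at 30 C and loaded with no-wash calcium dye.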
TRHR agonist – qHTS for Small Molecule Agonists and Allosteric Enhancers of Human TRH Receptor: Primary Screen for Agonists. Thyrotropin-releasing hormone receptor (Homo sapiens), P34981. TRHR cells, calcium flux fluo-8, FDSS agonist mode. activation, % at 2 µM. 0.18% of 360,000 active
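Read-out: compound-evoked intracellular calcium rise in TRHR cells, fluo-8 dye, kinetic FDSS fluorescence at 1 s/cycle following a 10-cycle baseline. Cells cultured overnight before dye loading (30 min–1.5 h, RT).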
D1 potentiator – Potentiators of Human D1 Dopamine Receptor: qHTS; HEK293 TREx D1 cells, calcium flux, dopamine EC20 potentiation; potentiation, % at 10 µM; 0.036% of 360,000 active; AID 504651, 2011; in the data active = potentiation above about 30%
TRHR enhancer – qHTS for Small Molecule Agonists and Allosteric Enhancers of Human TRH Receptor: Primary Screen for Enhancers; Thyrotropin-releasing hormone receptor (Homo sapiens), P34981; TRHR cells, fluo-8 calcium fluorescence, EC20 TRH enhancement; enhancement, % at 2 µM; 0.66% of 360,000 active; AID 493056, 2011; in the data active = enhancement above about 30%
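Enhancer read-out: after compound pinning and an initial kinetic agonist-mode read, an EC20 of TRH (10 nM final) was injected and fluo-8 calcium signal (Ex 480/Em 530) followed at 1 s/cycle for 100 cycles in TRHR-expressing cells.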
Of the large screens only hits and unclear results are named; the others gave an inactive call. An excerpt weighted towards active compounds, which were near 4.6% of everything screened. Rule as the data show it, unless noted: active = activation above about 30%; inactive = the rest.

COc1ccc2[nH]c(C)c(CCNCc3cn(C)c4ccccc34)c2c1	D1 antagonist -55, D1 agonist 41 (no result: Epigenetic reg)
CNC(=O)c1cccn(Cc2cccc(C(F)(F)F)c2)c1=O	D1 antagonist -32
COC(=O)C1C(c2ccccc2)C2C(=O)c3c(OC)cc(OC)cc3O[C@@]12c1ccc(OC)cc1 (stereo not given in full)	none (no result: D1 antagonist, D1 agonist, TRHR agonist, D1 potentiator, TRHR enhancer)
CCCCCCCSc1cc(OC)c(CCN(C)C)cc1OC	D1 agonist 201
C[C@H]1CCC/C=C/C2C[C@H](O)CC2[C@H](O)/C=C/C(=O)O1 (stereo not given in full)	D1 antagonist -41
O=[N+]([O-])c1cc(O)c(O)c([N+](=O)[O-])c1	D1 antagonist -41
COc1ccc2c(c1)CC1(CN2C)C(=O)NC(=O)N(c2ccc(C)cc2)C1=O (stereo not given)	none
Cc1[nH]c2ccccc2c1CCNCc1cccnc1	none (no result: Epigenetic reg)
CCCCCSc1cc(OC)c(CCN)cc1OC	D1 agonist 31
Nc1c(C(=O)NCC2CCCO2)c2nc3ccccc3nc2n1Cc1ccco1 (stereo not given)	Epigenetic reg 25µM
Cc1nc2ccccc2c(=O)n1-c1ccc(C(=O)O)cc1	TRHR enhancer 31
COc1ccc2[nH]cc(CCN)c2c1	TRHR enhancer 31
COc1ccc2c(c1)c(CCN1CCOCC1)c(C)n2C(=O)c1cccc(Cl)c1Cl	none (no result: D1 antagonist, D1 agonist, TRHR agonist, D1 potentiator, TRHR enhancer)
CCCCC/C=C\C/C=C\C/C=C\C/C=C\CCCC(=O)N(Cc1ccc(O)c(Cl)c1)Cc1ccc(O)c(Cl)c1	none (no result: D1 antagonist, D1 agonist, TRHR agonist, D1 potentiator, TRHR enhancer)
COc1ccc(CCn2c(O)c(C=Nc3ccc(F)cc3)c(=O)[nH]c2=O)cc1OC	TRHR enhancer 38
CC(C)C[C@H](NC(=O)[C@@H]1CCCN1C(=O)[C@@H](N)Cc1ccc(O)cc1)C(=O)NCC(N)=O	D1 antagonist -37
CC/C=C\C/C=C\C/C=C\C/C=C\C/C=C\CCCC(=O)NC(C)C(=O)O (stereo not given)	none (no result: D1 antagonist, D1 agonist, TRHR agonist, D1 potentiator, TRHR enhancer)
COC(=O)C1=C(c2cccc(OCc3ccccc3)c2)C[C@@H]2CC[C@H]1N2C(=O)NCc1ccccc1	none (no result: Epigenetic reg)
COC(=O)C1=C(c2ccc(F)cc2F)C[C@@H]2CC[C@H]1N2C(=O)NCc1ccc2c(c1)OCO2	none (no result: Epigenetic reg)
O=C(COc1ccc(Cl)cc1Cl)N1CCN(C/C=C/c2ccccc2)CC1	none
COC(=O)[C@@H]1[C@@H](O)[C@@]2(O)c3c(OC)cc(OC)cc3O[C@@]2(c2ccc(OC)cc2)[C@H]1c1ccccc1	Epigenetic reg 3.5µM (no result: D1 antagonist, D1 agonist, TRHR agonist, D1 potentiator, TRHR enhancer)
COC(=O)C1=C(c2ccc(F)cc2OCc2ccccc2)C[C@@H]2CC[C@H]1N2C(=O)NCc1ccc(F)cc1	none (no result: Epigenetic reg)
CC(=O)OC1=CC[C@H]2[C@@H]3CC[C@H]4C[C@H](OC(C)=O)[C@@H](OC(C)=O)C[C@]4(C)[C@H]3CC[C@]12C	none (no result: Epigenetic reg)
Clc1ccccc1NC1=NCCCS1	TRHR enhancer 35 (no result: Epigenetic reg)
CCOc1ccc2nc(NC(=O)c3cccn(Cc4ccccc4)c3=O)sc2c1	D1 agonist 33 (no result: D1 antagonist)
Cc1ccc(C(=O)N[C@@H](C)CN2C3=NC[C@H](Cc4ccccc4)N3C[C@H]2Cc2ccc(O)cc2)cc1Br	D1 antagonist -65
COc1ccc2c(c1O)-c1c(OC)c(OC)cc3c1[C@@H](C2)N(C)CC3	none (no result: D1 antagonist, D1 agonist, TRHR agonist, D1 potentiator, TRHR enhancer)
O=P1(Oc2ccccc2)OCCCS1 (stereo not given)	D1 antagonist -30
CC(c1ccc(F)cc1)n1cc(C(=O)NCc2ccc3c(c2)OCO3)nn1 (stereo not given)	D1 agonist 31
Cc1ccc(C(=O)N[C@@H](C)CN2C3=NC[C@@H](Cc4ccccc4)N3C[C@H]2Cc2ccc(O)cc2)cc1Br	D1 antagonist -44
NC(=O)c1ccc(N=Cc2c(O)n(Cc3ccco3)c(=O)[nH]c2=O)cc1	none
COc1ccc2c(c1O)-c1c(OC)c(OC)cc3c1[C@H](C2)N(C)CC3	D1 antagonist -63

Screening results (PubChem BioAssay)
